A selection: hits, their analogues and other compounds. The true share with any hit is near 0.44%.
YopH inh – inhibitors of Yersinia enterocolitica YopH tyrosine phosphatase; fluorescence Ex485/Em525; inhibition, % (concentration not given with the values); 140,000 tested, 0.16% active; AID 898; in the data active = inhibition above about 50%
RmlC RmlD mix – RmlC/RmlD inhibition, mixture screen; RmlC/RmlD coupled enzyme inhibition, 384-well mixture HTS; inhibition, % at 5.5 µM; 110,000 tested, 0.39% active; AID 1532; in the data active = inhibition above about 30%, passing the limit was not always enough
RmlCD fluor art – RmlC/RmlD fluorescence artifact, counter-screen; RmlC/RmlD assay fluorescence artifact counter-screen; shares compounds with RmlC RmlD mix; calls only; 360 tested, 96% active; call rule not given here;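 note: compound alone with no enzyme and no substrates present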
An asterisk follows results filed as active; i = inactive; x = no result shown; + = active, no number.

SMILES	YopH inh	RmlC RmlD mix	RmlCD fluor art
CCc1nnc(NC(=O)CN2CCN(c3ccc(Cl)cc3)CC2)s1	-4.4	x	x
CSc1ccc(/C=N/n2nnnc2N)cc1	-28.7	69.0*	+
CN(C)CCCNS(=O)(=O)c1ccc(N2CCC(c3ccc(Cl)cc3)=N2)cc1	-13.7	93.2*	+
NC(=O)c1nn(-c2ccccc2)nc1N	3.7	43.5*	+
O=C(COC(=O)c1cnc(Cl)c(Cl)c1)Nc1ccc(S(=O)(=O)N2CCCC2)cc1	-12.3	x	x
COc1cccc(OCCc2c(C)n[nH]c2C)c1	-19.9	8.5	x
C=CCSC(=C(C#N)C#N)c1cc2c([nH]1)CCCC2	-2.6	7.7	x
COc1cc(-c2nc3ccccn3c2/N=C/c2cc(OC)c(OC)c(OC)c2)ccc1O	-31.0	43.6*	+
Cc1c(O)c(CN2CCCC2)cc2c3c(c(=O)oc12)CCC3	-50.1	105.8	x
Cc1cc(C)c2c(n1)nn1c(NCCCN(C)C)cc(C)nc21	-36.5	86.0*	+
O=c1cccc2n1Cc1cc3ccccc3nc1-2	-32.4	55.5*	+
CC(C)(C)NC(=O)CN(C(=O)C1(C)CC(=O)N=C2C=CC=CN21)C1CCCC1 (stereo not drawn)	9.2	39.2*	+
N#Cc1ccccc1NC(=O)Nc1cccc(Cl)c1	-5.4	43.7*	+
COCCn1c(=N)c(C(=O)NCCc2ccccc2)cc2c(=O)n3cccc(C)c3nc21	2.0	57.5*	+
COCCn1c(N)c(C#N)c2nc3ccccc3nc21	13.8	55.4*	+
C/C=C/c1ccc(OCC(=O)OCc2csc(Nc3ccc(C)cc3)n2)c(OC)c1	-11.4	x	x
CC(=O)Oc1ccc2c(=O)c(-c3ccccc3)c(C)oc2c1	x	79.5*	+
CCn1c(NCc2cc(Br)ccc2NS(=O)(=O)c2ccc(C)cc2)nc2ccccc21	-34.7	4.9	x
CC1=CC2=NC(=O)CC(C)(C(=O)N(CC(=O)NC(C)(C)C)C3CCCC3)N2C=C1 (stereo not drawn)	34.5	5.6	x
O=C(Nc1ccc2oc(-c3ccccc3)nc2c1)c1ccco1	-9.6	x	x
O=C(CSc1ccc(Cl)cc1Cl)N1CCC(c2nc3ccccc3s2)CC1	-9.2	13.1	x
Fc1ccc(/C=N/Nc2ccccn2)cc1	-10.1	x	x
Cc1cccn2c(=O)c3cc(C(=O)NCCc4ccccc4)c(=N)n(CCCn4ccnc4)c3nc12	-16.0	37.5*	+
COc1ccc(-c2ccnc3c(C#N)cnn23)cc1	x	x	+
O=C1C(=O)c2cccc3cccc1c23	-28.0	x	x
SMILES	YopH inh	RmlC RmlD mix	RmlCD fluor art
Cc1noc(NS(=O)(=O)c2ccc(NC(=O)COc3ccc(Cl)cc3Cl)cc2)c1C	-30.9	x	x
Cc1cccn2c(=O)c3cc(C(=O)NCCCn4ccnc4)n(C)c3nc12	-29.2	x	x
O=C(NCc1ccco1)C(=O)NCC1OCCCN1S(=O)(=O)c1ccccc1 (stereo not drawn)	-33.5	x	x
CCOC(=O)c1sc(NC(=O)CSc2nc3c(cc2C#N)CCCCC3)c(C#N)c1C	-19.2	-0.9	x
Cc1cc(=O)oc2cc(OC(=O)c3ccccc3)ccc12	x	46.0*	+
NC(=O)c1ccc(-c2ncc(-c3ccccc3)o2)cc1	-41.9	72.9*	+
Cc1c(/C=N\NC(=O)C2COc3ccc(C(C)(C)C)cc3O2)c2ccccc2n1C (stereo not drawn)	-24.9	x	x
O=C(c1ccccc1)c1ccncc1	-30.4	1.9	x
O=C(COC(=O)c1cccnc1Cl)Nc1nc(-c2ccccc2)cs1	-11.8	x	x
CCCCn1c(-c2cccs2)nc2nc3ccccc3nc21	-20.6	55.8	x
Cc1ccc(S(=O)(=O)NC(C(=O)Oc2ccc3ccc(=O)oc3c2)c2ccccc2)cc1 (stereo not drawn)	-22.0	x	x
CN(C)c1ccc(CN(C)C2CCCCC2)cc1	-13.9	-8.9	x
CN(C)c1ccc(-c2nc3ccccn3c2/N=C/c2ccc(Br)cc2)cc1	-12.2	x	x
Cc1c(C)c2cc(Cl)c(O)c(CN3CCCCC3)c2oc1=O	-9.2	89.8*	+
CC(C)(C)NC(=O)C(c1ccccn1)N(C(=O)C1CSC(=O)C1)c1ccc(F)cc1 (stereo not drawn)	-26.5	-27.8	x
CCC1=C[C@H]2CN(C1)Cc1c([nH]c3ccccc13)[C@@](C(=O)OC)(c1cc3c(cc1OC)N(C)[C@H]1[C@@](O)(C(=O)OC)[C@H](OC(C)=O)[C@]4(CC)C=CCN5CC[C@]31[C@@H]54)C2	x	-7.6	x
CCN(CC)c1ccc2cc(-c3nc4ccccc4[nH]3)c(=O)oc2c1	-21.4	30.2*	+
COCCn1c(C)cc(/C=C2/NC(=O)N(c3ccc(Cl)cc3)C2=O)c1C	-8.3	x	x
O=C(Nc1ccccc1-c1nc2ccccc2[nH]1)c1sc2ccccc2c1Cl	-25.5	x	x
CCOC(=O)c1nn(-c2ccccc2)c(C#N)c1NC(=O)c1nn(CC)cc1Br	-25.5	-6.8	x
O=C(O)c1cc2c(ccc3ccccc32)oc1=O	-11.9	82.1*	+
CC1CCCN(CCCNC(=O)c2coc3nc4ccccc4nc23)C1 (stereo not drawn)	10.5	139.6*	+
CC(=O)C1=C(c2ccc(Br)cc2)C(=O)c2ccccc2C1=O	4.5	x	x
Cc1cc(Cl)c(S(=O)(=O)N2CCN(c3ccccc3)CC2)cc1OCC(N)=O	37.5	-5.8	x
COCCNC(=O)C(=O)NCC1OCCCN1S(=O)(=O)c1cccs1 (stereo not drawn)	-17.9	x	x
SMILES	YopH inh	RmlC RmlD mix	RmlCD fluor art
CCO[C@@H]1OC(C(=O)Nc2ccccc2)=C[C@H](c2csc3ccccc23)[C@H]1CCCO	x	11.0	x
CCCc1cc(=O)oc2c(CN3CCN(C)CC3)c(O)c(Cl)cc12	x	71.3*	+
Cc1cc(=O)oc2c(CN3CCN(C)CC3)c(O)c(Cl)cc12	-39.2	x	x
COc1ccc(Cn2c(N)c(C#N)c3nc4ccccc4nc32)cc1	-5.9	x	x
N#Cc1c(N)n(CCOC(=O)c2cccc(Br)c2)c2nc3ccccc3nc12	-26.1	7.4	x
Nc1nnnn1/N=C/c1cccc(O)c1	-27.0	x	x
COc1cccc(/C=N/NC(=O)CC2C(=O)NN=C2C)c1OC (stereo not drawn)	-12.5	-0.4	x
N#Cc1c(N)n(CCOC(=O)c2cccc([N+](=O)[O-])c2)c2nc3ccccc3nc12	-36.4	45.5*	+
Cc1ccc(N=Cc2cc3c(cc2O)OC(N)=C(C#N)C3c2ccccc2)cc1 (stereo not drawn)	-11.3	x	x
CC1CCN(CCCNC(=O)c2coc3nc4ccccc4nc23)CC1	-23.2	18.6	x
CC(=O)Nc1c(NC(C)C)c2ccccc2oc1=O	-22.2	8.0	x
CCOC(=O)N1CCN(S(=O)(=O)c2ccc(C(=O)Nc3ccc4c(c3)C(=O)NC4=O)cc2)CC1	-43.1	x	x
COc1ccccc1N=c1oc2cc(O)ccc2cc1C(N)=O	-47.0	40.2*	+
N#Cc1ccc(-c2csc(NC(=O)c3ccc(S(=O)(=O)N4CCc5ccccc5C4)cc3)n2)cc1	-18.2	x	x
CCCCn1c(=O)c(C(=O)c2ccccc2)nc2ccccc21	-16.1	2.0	x
COc1ccc2oc(=O)c(C(=O)n3ccc(C)n3)cc2c1	4.5	110.9*	+
COc1ccccc1N=c1oc2cc(O)ccc2cc1C(=O)NCC1CCCO1 (stereo not drawn)	-34.5	21.3	x
Cc1nnn(C23CC4CC(CC(CC(=O)Nc5ccc(C)c(C)c5)(C4)C2)C3)n1	-23.4	x	x
CNC(=O)c1ccc(-c2ccc(OC)cc2)s1	-3.1	85.3*	+
CCc1cc(=O)oc2cc(OC(C)=O)cc(OC(C)=O)c12	-19.4	x	+
CCN(CC(=O)N1CCCCCC1)S(=O)(=O)c1ccc(Cl)cc1	12.6	-0.9	x

Source: PubChem BioAssay
